# Assay results from the OligoGym collection.
# Experiments:
# Experiment in all cases: pooled miR-30 sensor sort-seq; sequence = guide strand
# Settings in all cases: shRNA
# BRD2 = target: BRD2
# BOLA1 = target: BOLA1
# BOP1 = target: BOP1
# BRAP = target: BRAP
# C11orf49 = target: C11orf49
# C14orf181 = target: C14orf181
# C15orf39 = target: C15orf39
# C15orf42 = target: C15orf42
# C14orf149 = target: C14orf149
# C15orf54 = target: C15orf54
# C17orf71 = target: C17orf71
# C1QL1 = target: C1QL1
# C1orf64 = target: C1orf64
# C20orf112 = target: C20orf112
# C1orf84 = target: C1orf84
# C20orf54 = target: C20orf54
# C1orf61 = target: C1orf61
# C2orf82 = target: C2orf82
# C6orf105 = target: C6orf105
# C7orf47 = target: C7orf47
# C7orf69 = target: C7orf69
# C7orf11 = target: C7orf11
# C8B = target: C8B
# Further: reference of the scale not given here.
sequence,measurement,setting,value
TACATCAGCAGCAAACTCCTGT,sensor-assay potency score (higher = more potent),BRD2,0.587
TTGCGAAGCTCTAGCACCTCGG,sensor-assay potency score (higher = more potent),BOLA1,-0.666
TCAAACCACACCAGCTTGCTAT,sensor-assay potency score (higher = more potent),BOP1,-1.16
TTGACCTGAAGCAAGTTGCTAT,sensor-assay potency score (higher = more potent),BOLA1,-0.107
TTGTACACCATGCCATGGCAGA,sensor-assay potency score (higher = more potent),BOP1,-1.35
TTCCTGGATGAAGCGTCCGTAG,sensor-assay potency score (higher = more potent),BOP1,-1.83
TTTTACTTGCAACCAGTCGATG,sensor-assay potency score (higher = more potent),BRAP,-1.46
TGAGAGTTCTCTCTCCACTGGG,sensor-assay potency score (higher = more potent),BOLA1,-0.015
TCTACATTCACCCTCATCTTGC,sensor-assay potency score (higher = more potent),BOP1,-0.893
TTGATGGCGTGCACCATGCGAG,sensor-assay potency score (higher = more potent),BOP1,-1.27
TTGACGGGCACCAGCAAGGGGT,sensor-assay potency score (higher = more potent),BOP1,-1.16
TAAAATCTTGCATACACTCTGA,sensor-assay potency score (higher = more potent),BRD2,-0.097
AGGATCGTCCATCTTGTCCAGG,sensor-assay potency score (higher = more potent),BOP1,-2.16
TTTGGGATTGGACACCTCCGGG,sensor-assay potency score (higher = more potent),BRD2,-1.12
TATAATTTTGTGATAATCCGGT,sensor-assay potency score (higher = more potent),BRD2,0.775
TAGGAGATCATTTAGTTTGTGC,sensor-assay potency score (higher = more potent),BRAP,0.0397
TTGGCTAATATCTTCCCTGTTT,sensor-assay potency score (higher = more potent),C11orf49,-0.438
TTTCTGAGTGAGCTCCAGCGGG,sensor-assay potency score (higher = more potent),C11orf49,-0.907
TATTTTAGCTTGGAGGTGGTGG,sensor-assay potency score (higher = more potent),C14orf181,-0.309
TTCGGTTTTGTGCAAGGGGGAA,sensor-assay potency score (higher = more potent),C14orf181,-0.823
TTTGTCCTGACCTTCACTGGTG,sensor-assay potency score (higher = more potent),C15orf39,-0.221
TTTAGCTTGGAGGTGGTGGTGG,sensor-assay potency score (higher = more potent),C14orf181,0.0381
TATACTATCCACAACATCTGAG,sensor-assay potency score (higher = more potent),C15orf42,0.285
TTTACTCTTACTAACTTCTGAA,sensor-assay potency score (higher = more potent),C15orf42,0.249
TAATTTAGAGAAAACAGTCCTT,sensor-assay potency score (higher = more potent),C14orf149,0.523
TTCAACATCTTTAAGGAACGGC,sensor-assay potency score (higher = more potent),C15orf42,0.686
TGGTGCTTCTGTGTCTATCTTT,sensor-assay potency score (higher = more potent),C15orf39,-0.327
TTCGCCTGGAGCGCGTCCCTTC,sensor-assay potency score (higher = more potent),C14orf181,-1.3
ATAAGGAAAACTCAGTGTCTGG,sensor-assay potency score (higher = more potent),C15orf39,-1.35
TTTAGGAACATTTTAACGGTTG,sensor-assay potency score (higher = more potent),C15orf42,-0.0807
TACAACATGATTTCTCCTGTGG,sensor-assay potency score (higher = more potent),C15orf42,0.642
TAGGTTTAGAACTTCTTAGTGT,sensor-assay potency score (higher = more potent),C15orf42,0.687
AGGTATTTTAGCTTGGAGGTGG,sensor-assay potency score (higher = more potent),C14orf181,-1.31
TCTTCTATTATAAAGCTTGCTG,sensor-assay potency score (higher = more potent),C14orf149,-0.472
TAGCTTGGAGGTGGTGGTGGGG,sensor-assay potency score (higher = more potent),C14orf181,-0.69
AAAGTGAAAGTCTTCGGAGTGA,sensor-assay potency score (higher = more potent),C14orf181,0.018
TGCACTGCCGCTTCCGACCGGG,sensor-assay potency score (higher = more potent),C14orf181,-0.747
TACCGGTAGAGTACAAGGGTGG,sensor-assay potency score (higher = more potent),C15orf39,-0.811
ATAGAGAGAGAGGTCATCCCGG,sensor-assay potency score (higher = more potent),C15orf39,-0.641
TTCGGAGTGAAGGAGGCGCTGC,sensor-assay potency score (higher = more potent),C14orf181,-1.09
TTGATTTACAAGACAATAGGAG,sensor-assay potency score (higher = more potent),C15orf42,0.136
TTCATCTTCTGTCTCACTGGAG,sensor-assay potency score (higher = more potent),C15orf42,0.162
TAACCCTTCGCTGACCCGGCGT,sensor-assay potency score (higher = more potent),C14orf181,-0.821
TTCTTGATGAGCTATAGTGGAT,sensor-assay potency score (higher = more potent),C15orf42,-1.03
TATAAGCATCTTTTCCATCTGT,sensor-assay potency score (higher = more potent),C14orf149,0.316
TTCAGCATGCGTGAGGTGCAGC,sensor-assay potency score (higher = more potent),C15orf39,-0.396
TAGAGAGAGAGGTCATCCCGGG,sensor-assay potency score (higher = more potent),C15orf39,-0.132
TTAGCTTGGAGGTGGTGGTGGG,sensor-assay potency score (higher = more potent),C14orf181,-0.365
TATACTTATTCTCACATCCTTT,sensor-assay potency score (higher = more potent),C15orf54,-0.462
TTGTCAATGACAGGCATTGGTG,sensor-assay potency score (higher = more potent),C15orf39,-1.34
TACACAGTCGCGCCACTGCAGG,sensor-assay potency score (higher = more potent),C15orf39,-1.54
TGGAGCTTCTCTTTCCTGCAGC,sensor-assay potency score (higher = more potent),C15orf39,-0.965
TTGTCCTGACCTTCACTGGTGG,sensor-assay potency score (higher = more potent),C15orf39,-0.545
TTGGTCTGACTTATCTTGCTGG,sensor-assay potency score (higher = more potent),C15orf42,-0.193
TTCCTTTACATTTATAACCATT,sensor-assay potency score (higher = more potent),C15orf54,-1.28
TTAGTGATCTCTTTGAAGGGGA,sensor-assay potency score (higher = more potent),C15orf42,0.326
TTCAATTTGTCGAAGATTCTGT,sensor-assay potency score (higher = more potent),C15orf42,0.525
AAAGTCTTCGGAGTGAAGGAGG,sensor-assay potency score (higher = more potent),C14orf181,-0.89
TTCCACAACACTTTTCTTCCAG,sensor-assay potency score (higher = more potent),C17orf71,0.741
TAGTTGTTGCCTAGGTTGGTGA,sensor-assay potency score (higher = more potent),C1QL1,-1.01
TTTCAGTGAGTCCTTGACTGTT,sensor-assay potency score (higher = more potent),C1orf64,-0.901
TTGATGGAATCGTAGCTCCCAG,sensor-assay potency score (higher = more potent),C20orf112,-1.02
TTTCTTGTCTCGCTCTCACAGG,sensor-assay potency score (higher = more potent),C20orf112,-0.96
ATGTAAGTCTTCATTGGTGGGG,sensor-assay potency score (higher = more potent),C1orf64,-0.782
TAGTTACATAGATCTCAGGCTG,sensor-assay potency score (higher = more potent),C1orf84,-0.122
TTAGCCTCGGGAACCTCCTGGG,sensor-assay potency score (higher = more potent),C1orf64,-0.502
TTCATCTTGTCATTGTCCTCAT,sensor-assay potency score (higher = more potent),C20orf112,0.226
TTGTCTCGCTCTCACAGGCAGC,sensor-assay potency score (higher = more potent),C20orf112,-1.65
TTATCTGCTTGTCTTGTAGAAG,sensor-assay potency score (higher = more potent),C20orf54,-1.04
TTAACAGGAACACCTGCCCAGC,sensor-assay potency score (higher = more potent),C1orf84,-1.3
TTACATAGATCTCAGGCTGGAA,sensor-assay potency score (higher = more potent),C1orf84,-0.261
TTTCATTAACAGGAACACCTGC,sensor-assay potency score (higher = more potent),C1orf84,0.405
TAAGTCTTCATTGGTGGGGTGA,sensor-assay potency score (higher = more potent),C1orf64,-0.373
ATCTCAGTGACATTGACGCAGG,sensor-assay potency score (higher = more potent),C20orf54,-1.25
AAGTTGAAGACCTCACAGGCGC,sensor-assay potency score (higher = more potent),C1orf64,-0.73
TCATCAAACAAGATCTCCCCTG,sensor-assay potency score (higher = more potent),C1orf84,-0.444
ATTAACAGGAACACCTGCCCAG,sensor-assay potency score (higher = more potent),C1orf84,0.146
TTCTTGTCTCGCTCTCACAGGC,sensor-assay potency score (higher = more potent),C20orf112,-0.87
TTCAGTGAGTCCTTGACTGTTC,sensor-assay potency score (higher = more potent),C1orf64,0.426
ATCGTCGTCATCATCTGCCGTC,sensor-assay potency score (higher = more potent),C20orf112,-0.187
TTGGTGCAGATGACTGAGGAAC,sensor-assay potency score (higher = more potent),C1orf84,-1.39
TTCATCAAACAAGATCTCCCCT,sensor-assay potency score (higher = more potent),C1orf84,0.55
TATCGTTATCTGCTTGTCTTGT,sensor-assay potency score (higher = more potent),C20orf54,0.0273
ATTGTCCTCATGGTCATCGTGG,sensor-assay potency score (higher = more potent),C20orf112,-0.617
TCAATAACAAAAGTCAGGTGAG,sensor-assay potency score (higher = more potent),C1orf64,-0.224
TTCCCCACAGAACACGATGTAA,sensor-assay potency score (higher = more potent),C1orf64,-1.15
ATTGGTGGGGTGACAAGCCCTC,sensor-assay potency score (higher = more potent),C1orf64,-0.204
TAGATCTCTAGACGCATCCGCT,sensor-assay potency score (higher = more potent),C20orf112,0.0864
TTCATCTGCAGAGCGCAGCAGG,sensor-assay potency score (higher = more potent),C20orf112,-0.526
TGTAAGTCTTCATTGGTGGGGT,sensor-assay potency score (higher = more potent),C1orf64,0.329
TTCCTGTTCAGACAGCATCTCC,sensor-assay potency score (higher = more potent),C1orf84,-0.954
TTCATTAACAGGAACACCTGCC,sensor-assay potency score (higher = more potent),C1orf84,0.858
TAGCCTCGGGAACCTCCTGGGG,sensor-assay potency score (higher = more potent),C1orf64,-1.66
TTGACTGTGGAGGTTCTGCGGG,sensor-assay potency score (higher = more potent),C20orf112,-0.683
TCGTCATCATCTGCCGTCGGGG,sensor-assay potency score (higher = more potent),C20orf112,-1.61
TCCAACTCAATGACAAACCGAT,sensor-assay potency score (higher = more potent),C1orf84,-0.656
TTGAAGACCTCACAGGCGCAGC,sensor-assay potency score (higher = more potent),C1orf64,-1.07
TTTCATGCTGAGGTCCGTGGGC,sensor-assay potency score (higher = more potent),C20orf112,-0.763
TTGTGCTGCCTGGAGGACGAGG,sensor-assay potency score (higher = more potent),C1orf61,-1.4
TTACTCTCCAACTAGTGGGCTT,sensor-assay potency score (higher = more potent),C20orf54,-0.23
TGGAACATCGTCTGTGAGCACC,sensor-assay potency score (higher = more potent),C2orf82,-1.29
TCTTTTCAGCACATCATCCAGG,sensor-assay potency score (higher = more potent),C6orf105,-0.0678
TGGAGATTCATAAAATAGCGTT,sensor-assay potency score (higher = more potent),C7orf47,-0.725
TTTGATAGTTTGACAAAACTTG,sensor-assay potency score (higher = more potent),C7orf69,-0.171
TTGCTCTGCATTTGATAGTTTG,sensor-assay potency score (higher = more potent),C7orf69,-1.46
TGGGTCACACAAGATGGTCATG,sensor-assay potency score (higher = more potent),C7orf47,-1.71
TGATAGTTTGACAAAACTTGTA,sensor-assay potency score (higher = more potent),C7orf69,-0.512
ATATCCACTACAGATACTGGTT,sensor-assay potency score (higher = more potent),C7orf11,-0.708
TAGTTTGACAAAACTTGTAGAG,sensor-assay potency score (higher = more potent),C7orf69,-0.507
TTGTCAGAGAAGTTGCACGGTT,sensor-assay potency score (higher = more potent),C8B,-0.544
TAACACAAAAATACGAACTAGC,sensor-assay potency score (higher = more potent),C7orf47,0.2
ATAGTTTGACAAAACTTGTAGA,sensor-assay potency score (higher = more potent),C7orf69,-0.39
TCACACAAGATGGTCATGTCTG,sensor-assay potency score (higher = more potent),C7orf47,-0.315
TCATAAAATAGCGTTTCTGGGT,sensor-assay potency score (higher = more potent),C7orf47,-0.72
AACACAGTCTTCGACTTCCTTG,sensor-assay potency score (higher = more potent),C8B,-0.726
TTTGCTCTGCATTTGATAGTTT,sensor-assay potency score (higher = more potent),C7orf69,-0.51
TAAATGTTGCAAGTTATCCTAC,sensor-assay potency score (higher = more potent),C7orf11,0.0898
TTTGAGTATTGCTGTATTGTTG,sensor-assay potency score (higher = more potent),C7orf11,-0.804
TTGATAGTTTGACAAAACTTGT,sensor-assay potency score (higher = more potent),C7orf69,-1.4
TAAAATAGCGTTTCTGGGTCAC,sensor-assay potency score (higher = more potent),C7orf47,0.138
